The record followed here is PMC4336329 (PLoS ONE, 2015).

Among all 310,000 compounds or so, about 2,200 (0.71%) showed an effect of 50% or more. Effects have a minus sign here. The sample holds strong results, similar compounds and a random draw of the others, so the mix is not that of the screen.

Sequence of human ether-à-go-go-related gene (hERG) potassium channel (Q12809 whole entry, looked up): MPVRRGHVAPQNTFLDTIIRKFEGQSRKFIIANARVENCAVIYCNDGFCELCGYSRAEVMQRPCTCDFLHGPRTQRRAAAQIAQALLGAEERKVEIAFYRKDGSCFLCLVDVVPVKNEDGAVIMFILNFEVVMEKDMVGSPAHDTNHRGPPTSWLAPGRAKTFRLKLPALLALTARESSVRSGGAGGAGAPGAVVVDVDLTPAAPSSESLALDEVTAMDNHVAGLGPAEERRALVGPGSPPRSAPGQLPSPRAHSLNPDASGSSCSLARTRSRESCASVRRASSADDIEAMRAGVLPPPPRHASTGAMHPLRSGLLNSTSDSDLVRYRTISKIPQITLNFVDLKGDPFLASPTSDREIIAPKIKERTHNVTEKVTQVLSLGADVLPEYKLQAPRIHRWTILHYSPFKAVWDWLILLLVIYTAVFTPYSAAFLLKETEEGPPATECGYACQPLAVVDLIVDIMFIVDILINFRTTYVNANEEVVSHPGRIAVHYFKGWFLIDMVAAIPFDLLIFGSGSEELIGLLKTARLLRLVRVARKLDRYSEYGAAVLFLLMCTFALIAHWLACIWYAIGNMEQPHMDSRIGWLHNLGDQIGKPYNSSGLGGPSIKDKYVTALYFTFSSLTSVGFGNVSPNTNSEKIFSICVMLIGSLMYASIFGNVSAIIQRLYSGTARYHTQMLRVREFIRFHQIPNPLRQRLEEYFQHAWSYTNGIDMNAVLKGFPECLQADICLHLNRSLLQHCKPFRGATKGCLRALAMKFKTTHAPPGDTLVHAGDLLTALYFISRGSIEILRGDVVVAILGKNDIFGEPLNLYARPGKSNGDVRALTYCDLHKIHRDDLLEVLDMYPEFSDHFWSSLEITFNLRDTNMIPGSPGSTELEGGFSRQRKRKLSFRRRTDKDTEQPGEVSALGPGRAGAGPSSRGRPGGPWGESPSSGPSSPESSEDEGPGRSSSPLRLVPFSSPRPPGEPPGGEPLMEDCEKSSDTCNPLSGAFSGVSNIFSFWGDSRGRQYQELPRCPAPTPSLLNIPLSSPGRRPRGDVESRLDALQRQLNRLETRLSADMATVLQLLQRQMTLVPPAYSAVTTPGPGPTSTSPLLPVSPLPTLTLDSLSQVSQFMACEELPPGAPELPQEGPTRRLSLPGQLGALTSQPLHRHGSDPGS

This test concerns the target human ether-à-go-go-related gene (hERG) potassium channel (human, UniProt Q12809). The experiment in a line: primary screen, population patch clamp on CHO cells stably expressing hERG; higher = less effect of the substance.
Consider `CCOC(=O)N1CCC(N2CCCC(C(=O)c3cc(C)c(OC)c(C)c3)C2)CC1` (stereo not drawn), for which the “hERG current change (%, negative = inhibition) at 1uM” value is listed as -28.1%.
The value for `CCC(=O)Nc1ccc(N2CCOCC2)c(S(=O)(=O)Nc2ccc(Cl)cc2)c1` was 11.9%.
For the molecule `Cc1ccc(CCNC(=O)C2CCCN(S(=O)(=O)N3CC(C)CC(C)C3)C2)cc1` (stereo not drawn), the “hERG current change (%, negative = inhibition) at 1uM” value is listed as 16.3%.
On to `CC(C1CC1)N(C(=O)NC1CCS(=O)(=O)C1)c1ccccc1` (stereo not drawn), for which the “hERG current change (%, negative = inhibition) at 1uM” value is given as 6.55%.
Take `CC(=O)c1cccc(-n2nnnc2SCC(=O)Nc2cc(C)on2)c1`: the “hERG current change (%, negative = inhibition) at 1uM” value was 12.1%.
With `O=C(CN1CCN(C(=O)N2CCCCC2)CC1)Nc1ccc(F)cc1`, the “hERG current change (%, negative = inhibition) at 1uM” value was -76.5%.
Consider `N=c1c2c(ncn1Cc1ccco1)Oc1cc(O)ccc1C2c1ccccc1` (stereo not drawn), for which the “hERG current change (%, negative = inhibition) at 1uM” value was -69.5%.
Take `CCOCC(=O)Nc1c(C(=O)N2CCN(c3ncccn3)CC2)oc2ccccc12`: the “hERG current change (%, negative = inhibition) at 1uM” value stood at 5.42%.
With `CCOC(=O)c1ccc(NCc2cccnc2)cc1`, the “hERG current change (%, negative = inhibition) at 1uM” value worked out at 8.24%.
As to `NC(=O)c1ccccc1NC(=O)CN1CCCCCC1`, the “hERG current change (%, negative = inhibition) at 1uM” value was 13.4%.
Then `CC1Cn2c(nnc2C23CC4CC(CC(C4)C2)C3)S1` (stereo not drawn), with 7.65%.
Regarding `O=C1C=C(Nc2ccc(Cl)cc2)CC(c2ccco2)C1` (stereo not drawn), the “hERG current change (%, negative = inhibition) at 1uM” value was found to be 4.78%.
For `CCOC(=O)C1(CCc2ccccc2)CCN(CC(O)CO)CC1` (stereo not drawn), the “hERG current change (%, negative = inhibition) at 1uM” value is listed as 1.26%.
For `CCCc1n[nH]c2c1/C(=N\OCC)CC(C)(C)C2`, the “hERG current change (%, negative = inhibition) at 1uM” value was 12.8%.
The value for `O=C(NCCN1CCN(C(=O)c2ccc(F)cc2)CC1)c1ccc(F)cc1` was -32%.
Consider `CCOC(=O)c1c(NC(=O)CN2CCCCC2)sc2c1CCN(C(=O)OCC)C2`, for which the “hERG current change (%, negative = inhibition) at 1uM” value was determined as 2.11%.
Then `CCCCCC(=O)Nc1ccc(N2CCN(CC)CC2)c(Cl)c1`, with -55.6%; and `Cc1cccc(-n2c(/C=C/c3ccc([N+](=O)[O-])o3)nc3ccccc3c2=O)c1`, with 2.06%.
For `CC(=O)Nc1ccc(CN2CCC(Oc3ccc(C(=O)N4CCCC4)cc3)CC2)cc1`, the “hERG current change (%, negative = inhibition) at 1uM” value turned out to be -6.27%.
`CC1CCCCC1NC(=O)CN1CCC(NC(=O)c2ccc([N+](=O)[O-])cc2)CC1` (stereo not drawn): the “hERG current change (%, negative = inhibition) at 1uM” value is recorded as 12.1%.
For `O=C(/C=C/c1cccc(F)c1)NC1CCN(Cc2ccccc2)CC1`, the “hERG current change (%, negative = inhibition) at 1uM” value is given as -51.4%.
The value for `CN(C)c1ccc(N=C/C=C2\N(C)c3ccccc3C2(C)C)cc1` was -84.7%; that for `CCOc1ccccc1OCCOCCN1CC(C)OC(C)C1` (stereo not drawn) was 2.22%; that for `COc1ccc(OCC(O)Cn2c(=N)n(Cc3ccccc3)c3ccccc32)cc1.Cl` (stereo not drawn) was -76.6%.
For `CCN(CC)S(=O)(=O)c1cc(NC(=O)C(C)N2CCc3ccccc32)ccc1C` (stereo not drawn), the “hERG current change (%, negative = inhibition) at 1uM” value turned out to be 9.99%.
The value for `O=C(CSc1ccc2nnc(-c3ccccc3)n2n1)NCc1ccco1` was -65.8%; that for `CCN(CC)CCN(Cc1cc2cc(C)ccc2[nH]c1=O)C(=S)Nc1ccccc1` was -23.4%.
Consider `Cc1ccccc1Nc1nc2nonc2nc1N1CCOCC1`, for which the “hERG current change (%, negative = inhibition) at 1uM” value is reported as 6.45%.
Then `Cc1ccc(OCCC(=O)OCC(=O)c2c(N)n(CC(C)C)c(=O)n(C)c2=O)cc1`, with -42.3%.
Consider `CCCC(c1nnnn1C(C)(C)CC)N1CCN(C2CCCC2)CC1.Cl` (stereo not drawn), for which the “hERG current change (%, negative = inhibition) at 1uM” value is reported as -17.8%.
The value for `COc1ccccc1S(=O)(=O)Cc1ccc(C(=O)NCCN2CCCCCC2)o1` was 9.15%; that for `CCOc1ccc2[nH]c3c(N4CCN(C(=O)c5ccco5)CC4)ncnc3c2c1` was -3.41%.
The value for `COc1cccc(C(=O)C2CCCN(C/C=C/c3ccccc3OC)C2)c1` (stereo not drawn) was -2.82%.
On to `Cc1ccc(NC(=O)CCC(=O)NNC(=O)COc2ccccc2)c(C)c1`, for which the “hERG current change (%, negative = inhibition) at 1uM” value is 7.32%.
Consider `Cc1oc(-c2ccc(Cl)cc2)nc1CN1CCCN(C(=O)c2ccco2)CC1`, for which the “hERG current change (%, negative = inhibition) at 1uM” value is recorded as -57.4%.
The value for `COc1cccc(C2c3[nH]c4ccccc4c3C[C@H]3C(=O)N(C)CC(=O)N23)c1` (stereo partly drawn) was -1.14%; that for `O=C(CCN1CCN(c2ccccc2F)CC1)Nc1ccccc1Cl` was 7.43%; that for `Cc1cc(CN2CCCC(CNC(=O)c3ccc(F)cc3)C2)cc(C)c1O` (stereo not drawn) was -14.5%.
As to `CCOC(=O)c1[nH]c2ccc(OC)cc2c1NC(=O)OC`, the “hERG current change (%, negative = inhibition) at 1uM” value is recorded as 9.33%.
Regarding `CCOC(=O)C1(CCOc2ccccc2)CCN(C(=O)c2cncs2)CC1`, the “hERG current change (%, negative = inhibition) at 1uM” value came to -27.4%.
Then `CC1CC(C)CN(Cc2nc(N)nc(Nc3ccc4ccccc4c3)n2)C1` (stereo not drawn), with -61.1%; and `COc1ccccc1OCC(O)Cn1c(=N)n(CCN2CCCCC2)c2ccccc21.Cl` (stereo not drawn), with -27.9%; and `O=C(NCCCN1CCCC1)c1ccc(CSCc2cccc(Cl)c2)o1`, with -30.4%.
On to `CCOP(=O)(OCC)/C(C#N)=C/c1ccc([N+](=O)[O-])cc1`, for which the “hERG current change (%, negative = inhibition) at 1uM” value stood at -4.07%.
Then `Cl.O=C(NCCCn1ccnc1)c1ccc(N2CCCCCC2)c([N+](=O)[O-])c1`, with -51.6%; and `O=C(O)/C=C/c1ccc2c(c1)OCCO2`, with 6.97%; and `CCCCNC(=O)COC(=O)c1cc(C)oc1C`, with 8.11%.
The value for `COC(=O)c1cc(S(=O)(=O)NCC2CCN(Cc3cc(C)ccc3C)CC2)c[nH]1` was 2.48%; that for `CCOc1ccc(CN2CCN(Cc3ccon3)CC2CCO)cc1` (stereo not drawn) was -33.5%.
Then `O=C1CC2(CCN(C(=O)c3ccc(Br)cc3)CC2)Oc2ccccc21`, with -30.8%; and `COC(=O)CC1NCCc2cc(OC)c(OC)cc21` (stereo not drawn), with 5.12%.
Regarding `Cc1ccc(C(=O)Nc2ccccc2SCC2CSc3nc4ccccc4c(=O)n32)cc1` (stereo not drawn), the “hERG current change (%, negative = inhibition) at 1uM” value stood at -39%.
For the molecule `O=C(CN1CCN(Cc2ccccc2)CC1)NCc1ccc(Cl)cc1`, the “hERG current change (%, negative = inhibition) at 1uM” value is -13.4%.
In the case of `COc1ccc(/C(N)=N/OC(=O)CCc2ccccc2)cc1`, the “hERG current change (%, negative = inhibition) at 1uM” value was 4.26%.
The value for `CCN(C(=O)C1CC1)C1CCS(=O)(=O)C1` (stereo not drawn) was 9.67%; that for `CC1CCCCN1Cc1nc2c(c(=O)n(C)c(=O)n2C)n1Cc1c(F)cccc1Cl` (stereo not drawn) was 11.4%; that for `Cc1ccc(NCc2nnc(SCCN3CCCCC3)n2CC2CCCO2)cc1Cl` (stereo not drawn) was -59.1%.
